Assay results from PubChem BioAssay.
Calls of active or inactive are those of the source.

Assays:
Albumin (Bos taurus) = Albumin (Bos taurus) (UniProt P02769); assay: bovine serum albumin binders on microarray, profiling panel, artefact control for SMM control protein annotation, biochemical, small-molecule microarray, Alexa647 label, 635/667 nm fluorescence (AID 1118); conditions: BSA-A647 binding, fluorescence 635 nm, higher = more signal;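 further: score merges 667 nm emission intensity and signal-to-noise per printed compound spot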
[1] = small-molecule microarray binders of probe aXIP, primary screen, biochemical, NeuroSMM set, 635/667 nm fluorescence (AID 1119); conditions: higher = more signal, called active from +8 up or from −8 down;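 further: probe is the protein aXip251-270 applied at 1 µg/mL to compound-printed slides; binding of probe to printed compounds measured as 667 nm fluorescence plus signal to noise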
[2] = small-molecule binders of probe aNOTCH3, primary screen, biochemical, small-molecule microarray, 635/667 nm fluorescence (AID 1120); conditions: higher = more signal;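 further: probe is a biotin-tagged antibody raised against NOTCH3 rather than NOTCH3 protein; score merges spot fluorescence near 667 nm with spot signal to noise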
[3] = small-molecule binders of probe aNOTCH2, primary screen, biochemical, small-molecule microarray, 635/667 nm fluorescence (AID 1121); conditions: higher = more signal;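 further: score merges feature fluorescence read at 667 nm with its signal to noise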
[4] = target: Carbonic anhydrase 2 (Homo sapiens) (UniProt P00918); assay: CAII small-molecule binders, profiling panel, biochemical, small-molecule microarray, Alexa647-labelled CAII (AID 1122); conditions: CAII-A647 binding fluorescence, higher = more signal
[5] = COS7 lysate on small-molecule microarray, probe aHis, 635 nm (AID 1123); conditions: COS7 cell lysate, fluorescence, higher = more signal;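 further: z-score combines 667nm fluorescence intensity with signal-to-noise per printed compound spot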
[6] = compound binding in COS7 lysate, probe aLAP1, primary screen, cell lysate, small-molecule microarray (AID 1124); conditions: probe aLAP1, fluorescence, higher = more signal;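 further: lysate comes from COS7 cells expressing LAP1 and is applied at 0.3 µg/mL; score merges spot fluorescence near 667 nm with signal-to-noise over triplicate slides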
Sam68 (KHDRBS1) = assay: Sam68 small-molecule binders, primary screen, biochemical, small-molecule microarray, 635 nm fluorescence (AID 1125); conditions: small-molecule microarray binding, higher = more signal;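 further: score merges 667 nm channel intensity with signal to noise over triplicate slides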
[7] = system: Chordin-like protein 2 (CHRDL2); assay: CHRDL2 small-molecule binders, primary screen, biochemical, small-molecule microarray, 635 nm fluorescence (AID 1126); conditions: small-molecule microarray binding, fluorescence 635 nm; higher = more signal;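 further: printed compound slides probed with Chrdl2 protein at 4 µg/mL for 1 h at 4 C; score merges 667 nm emission intensity with signal to noise over three replicate slides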
[8] = target: Concanavalin-A (Canavalia ensiformis) (UniProt P02866); assay: ConA small-molecule binders, primary screen, artefact control for SMM control protein annotation, biochemical, small-molecule microarray, Alexa647 label, 635 nm (AID 1127); conditions: ConA-A647 binding fluorescence, higher = more signal;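 further: z combines 667 nm emission intensity with signal-to-noise across three replicate slides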
Chain of Concanavalin-A (Canavalia ensiformis) (P02866 whole entry, looked up): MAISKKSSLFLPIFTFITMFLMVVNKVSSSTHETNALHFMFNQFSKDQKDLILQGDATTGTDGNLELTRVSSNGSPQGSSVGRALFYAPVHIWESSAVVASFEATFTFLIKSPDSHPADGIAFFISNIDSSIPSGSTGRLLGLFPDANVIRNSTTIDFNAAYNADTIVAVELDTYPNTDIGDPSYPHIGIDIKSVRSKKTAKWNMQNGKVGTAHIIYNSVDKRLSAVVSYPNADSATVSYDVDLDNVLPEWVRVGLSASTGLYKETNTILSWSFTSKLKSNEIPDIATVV

Chain of Albumin (Bos taurus) (P02769 whole entry, looked up): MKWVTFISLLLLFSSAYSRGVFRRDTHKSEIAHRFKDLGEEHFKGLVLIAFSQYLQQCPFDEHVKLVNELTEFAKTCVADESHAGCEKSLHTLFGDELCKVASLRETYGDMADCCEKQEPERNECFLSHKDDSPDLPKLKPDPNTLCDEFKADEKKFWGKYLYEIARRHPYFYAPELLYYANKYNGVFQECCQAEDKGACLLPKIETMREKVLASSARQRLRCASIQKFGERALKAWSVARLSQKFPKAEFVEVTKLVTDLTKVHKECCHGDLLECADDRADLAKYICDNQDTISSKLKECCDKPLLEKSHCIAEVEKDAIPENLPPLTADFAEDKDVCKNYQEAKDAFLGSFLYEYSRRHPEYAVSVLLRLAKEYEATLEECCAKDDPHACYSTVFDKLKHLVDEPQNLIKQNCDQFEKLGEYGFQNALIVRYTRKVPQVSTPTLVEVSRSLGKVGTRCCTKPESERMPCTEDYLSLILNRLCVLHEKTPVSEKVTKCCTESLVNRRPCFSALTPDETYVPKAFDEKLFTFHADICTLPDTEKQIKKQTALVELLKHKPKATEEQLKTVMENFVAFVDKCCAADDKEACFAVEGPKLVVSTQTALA

Row | SMILES | composite z-score (Albumin (Bos taurus)) | composite Z-score [1] | composite z-score [2] | composite z-score [3] | composite z-score [4] | composite z-score [5] | composite z-score [6] | composite z-score (Sam68 (KHDRBS1)) | composite z-score [7] | composite z-score [8]
1 | COC(=O)CC=C[C@H](C)[C@@H](OCc1ccccc1Br)C(C)C | -0.0311 | -0.0469 (inactive) | -0.0343 | -0.113 | -0.279 | 0.164 | 0.0326 | -0.385 | 0.382 | 0.112
2 | CO[C@H]([C@@H](C)[C@H](OC)c1ccccc1)[C@H](C)[C@@H](OC)[C@H](C)C(C)=O | -0.529 | 0.837 (inactive) | -0.13 | -0.0551 | -0.505 | -0.74 | -0.32 | -1.24 | -0.326 | -2.34
3 | CCOC(=O)C[C@H]1[C@H](OC(=O)c2ccc(C(=O)c3ccccc3)cc2)[C@@H](NC(=O)c2ccc(-c3ccccc3)cc2)c2cc(OCCCO)ccc2N1C(=O)c1ccc2ccccc2n1 | 0.0279 | 0.228 (inactive) | 0.0084 | -0.101 | 0.0886 | 0.71 | -0.142 | 1.31 | 0.611 | 0.844
4 | CC(C)NC(=O)[C@@]1(c2ccc([N+](=O)[O-])cc2)CC(=O)N(CC23CC4CC(CC(C4)C2)C3)[C@@H]1c1ccc(CO)cc1I | -0.0212 | 0.567 (inactive) | 0.299 | 0.23 | 0.241 | 0.997 | 1.04 | 1.27 | 0.111 | 0.93
5 | O=C1NC(=O)C2C1C=CC(C(O)Cc1ccccc1)N2Nc1ccccn1 (stereo not given) | 0.461 | -0.0126 (inactive) | -0.0311 | -0.0079 | 0.865 | 1.87 | 0.12 | 0.322 | 0.313 | 0.77
6 | CC(CCN1CCCCc2nc(C)c(C)cc21)=NOC(C)CN1CCCCc2nc(C)c(C)cc21 (stereo not given) | 0.845 | 0.833 (inactive) | 0.284 | -0.0131 | 0.503 | 1.12 | 0.858 | 1.3 | 1.25 | 0.898
7 | CO[C@H]1COC(=O)[C@@H]2CCCN2C(=O)CC=C[C@@H](C)[C@H](OC)COC(=O)CC=C[C@@H]1C | -0.806 | 1.31 (inactive) | 0.0753 | -0.0931 | -0.235 | -0.0693 | 0.0482 | 1.28 | 1.38 | -1.28
8 | NC(=O)NCC#Cc1ccc2c(c1)[C@]1(C(=O)N2)[C@H](c2ccc(O)cc2)N2[C@H](c3ccccc3)[C@H](c3ccccc3)OC(=O)[C@H]2[C@@H]1C(=O)N1CCCCCCC1 | -0.476 | 0.645 (inactive) | 0.976 | -0.172 | 0.39 | 0.594 | 0.596 | 0.792 | 0.983 | 0.848
9 | CCOC(=O)[C@H](Cc1ccccc1)NC(=O)CCC1CC(OC(=O)NCc2ccc3c(c2)OCO3)CC2(CCCC(COC(=O)NCc3ccccc3)O2)O1 (stereo not given in full) | 0.3 | 0.255 (inactive) | 0.0437 | -0.0728 | 0.373 | 0.248 | 0.0766 | 1.06 | 0.261 | 0.915
10 | Cc1ccc(S[C@]2(C(=O)NCC(F)(F)F)CC(=O)N(Cc3ccccc3Cl)[C@@H]2c2ccc(CO)cc2I)cc1 | -0.937 | 0.0162 (inactive) | -0.133 | -0.134 | 0.796 | 1.56 | -0.49 | 0.0712 | -1.04 | -0.275
11 | COc1ccc(O[C@H]2C=C[C@@H](c3ccccc3)O[C@@H]2COC(=O)CCC(C)=NOC(C)CN2CCCCc3nc(C)c(C)cc32)cc1 (stereo not given in full) | -0.485 | 0.105 (inactive) | -0.0918 | -0.179 | 0.456 | 0.121 | -0.312 | -0.433 | -0.101 | -0.929
12 | C[C@H]1CC[C@@H](C(=O)O)N[C@@H]1c1ccc(C#CCN(C)C)cc1 | -0.0169 | 0.26 (inactive) | 0.0556 | -0.149 | 0.37 | -0.144 | -0.0228 | -0.331 | 0.591 | 0.574
13 | COCCNC(=O)OCC1CCCC2(CC(OC(=O)NCCc3ccc(F)cc3)CC(CCC(=O)N[C@@H](C)C(=O)OC)O2)O1 (stereo not given in full) | 0.456 | -0.126 (inactive) | 0.0228 | -0.144 | 0.245 | 0.292 | -0.0037 | 1.3 | 0.581 | 0.769
14 | COc1ccc(O[C@H]2C=C[C@@H](c3ccccc3)O[C@@H]2CON=C[C@@H](C)[C@H](OCc2ccccc2)C(C)C)cc1 | -0.136 | -0.236 (inactive) | -0.245 | -0.198 | -0.89 | -0.53 | -0.419 | -1.67 | -0.163 | -0.409
15 | CCN1C(=O)[C@H]2[C@H]3[C@H](O)[C@H](O)CC(=NOC[C@@H](C)[C@H](OCc4ccccc4)C(C)C)[C@@H]3CC[C@H]2C1=O | 0.665 | 0.0576 (inactive) | -0.152 | -0.131 | -0.0205 | 0.276 | -0.504 | 0.614 | -0.13 | -0.223
16 | CC(CCC(=O)OC[C@H]1O[C@H](C#Cc2ccccc2)C=C[C@@H]1Oc1ccc(C)cc1)=NOC[C@@H](O)[C@H]1O[C@@H]2OC(C)(C)O[C@@H]2[C@H]1O | -0.326 | -0.404 (inactive) | -0.2 | -0.187 | -0.023 | -0.282 | 0.137 | 0.14 | -0.532 | -0.614
17 | CCCNC(=O)[C@@H]1c2ccccc2C(=O)N(c2ccc(C)cn2)[C@H]1c1ccc(CO)cc1 | 0.206 | -0.207 (inactive) | -0.305 | -0.109 | 0.769 | -0.018 | -0.514 | -0.646 | -0.382 | -0.984
